# Experimental data published in PMC7862700, “An all-to-all approach to the identification of sequence-specific readers for epigenetic DNA modifications on cytosine”.
# What was measured:
# Test in all cases: DAPPL (digital affinity profiling via proximity ligation, sequencing); 10 mM Tris-HCl pH 7.5, 50 mM NaCl, 1 mM DTT, 4% glycerol, room temperature, 30 min; GST-TFs on glutathione beads, 16-mer random dsDNA library, 0.1% formaldehyde crosslink after washing; high values mean tight binding
# Details in all cases: protein: recombinant; tags: N-terminal GST; dsDNA, one strand shown
# [1] = target: T1, ELK1 (Homo sapiens, UniProt P19419 1-428)
# T1 sequence: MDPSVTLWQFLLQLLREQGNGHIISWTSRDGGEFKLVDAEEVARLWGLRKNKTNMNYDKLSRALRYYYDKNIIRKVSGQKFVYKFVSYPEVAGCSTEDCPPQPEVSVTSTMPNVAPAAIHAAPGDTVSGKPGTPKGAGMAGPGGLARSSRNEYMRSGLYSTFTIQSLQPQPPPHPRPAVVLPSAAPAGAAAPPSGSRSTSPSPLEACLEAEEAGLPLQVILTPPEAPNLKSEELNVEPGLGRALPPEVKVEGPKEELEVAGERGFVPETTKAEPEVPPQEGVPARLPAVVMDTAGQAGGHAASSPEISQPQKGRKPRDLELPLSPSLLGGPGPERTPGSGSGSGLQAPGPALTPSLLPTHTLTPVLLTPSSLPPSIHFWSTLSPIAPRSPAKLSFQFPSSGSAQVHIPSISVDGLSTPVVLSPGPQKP
# Method in brief: (§1)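 Pools were built from human transcription factors expressed in yeast as GST fusions, captured on glutathione beads and DNA-barcoded, along with a tag-only sample. Incubation with 200 nmole of a 16-mer random double-stranded DNA library lasted 30 min at room temperature in Tris/NaCl/DTT/glycerol buffer, and was followed by washing, 0.1% formaldehyde crosslinking, proximity ligation, PCR amplification and Illumina NextSeq500 sequencing. Binding signal is the quotient of each hexamer's read frequency for a factor and its frequency for the tag-only sample.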
# [2] = target: T2, GABPA (Homo sapiens, UniProt Q06546 1-454)
# T2 sequence: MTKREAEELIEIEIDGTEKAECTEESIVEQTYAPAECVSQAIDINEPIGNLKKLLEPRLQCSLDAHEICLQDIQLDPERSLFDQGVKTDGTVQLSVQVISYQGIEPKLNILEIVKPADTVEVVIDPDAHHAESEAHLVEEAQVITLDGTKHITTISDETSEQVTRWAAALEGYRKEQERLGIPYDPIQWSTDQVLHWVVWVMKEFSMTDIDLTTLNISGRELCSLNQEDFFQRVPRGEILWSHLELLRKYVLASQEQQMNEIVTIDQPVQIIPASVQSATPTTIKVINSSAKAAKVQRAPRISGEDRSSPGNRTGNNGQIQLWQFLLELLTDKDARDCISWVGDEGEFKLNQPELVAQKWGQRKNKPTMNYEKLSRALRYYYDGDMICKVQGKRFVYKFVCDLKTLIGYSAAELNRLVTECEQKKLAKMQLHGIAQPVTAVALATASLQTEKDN
# Method in brief: as §1
# [3] = target: T3, ERG (Homo sapiens, UniProt P11308 1-479)
# T3 sequence: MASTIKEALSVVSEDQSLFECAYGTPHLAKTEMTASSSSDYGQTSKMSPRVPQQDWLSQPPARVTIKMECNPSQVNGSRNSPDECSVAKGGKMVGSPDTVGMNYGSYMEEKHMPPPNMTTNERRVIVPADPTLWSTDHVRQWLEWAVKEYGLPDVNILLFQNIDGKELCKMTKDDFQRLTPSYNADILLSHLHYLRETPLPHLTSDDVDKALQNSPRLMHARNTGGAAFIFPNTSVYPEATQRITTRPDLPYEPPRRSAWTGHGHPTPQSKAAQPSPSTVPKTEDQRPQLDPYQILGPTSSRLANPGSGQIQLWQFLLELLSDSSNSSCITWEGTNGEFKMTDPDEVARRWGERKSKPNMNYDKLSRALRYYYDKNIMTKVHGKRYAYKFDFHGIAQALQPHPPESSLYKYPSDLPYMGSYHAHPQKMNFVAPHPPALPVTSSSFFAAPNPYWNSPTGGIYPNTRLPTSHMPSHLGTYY
# Method in brief: as §1
# [4] = target: ELF1 (Homo sapiens, UniProt P32519 1-619)
# ELF1, sequence (P32519 whole entry): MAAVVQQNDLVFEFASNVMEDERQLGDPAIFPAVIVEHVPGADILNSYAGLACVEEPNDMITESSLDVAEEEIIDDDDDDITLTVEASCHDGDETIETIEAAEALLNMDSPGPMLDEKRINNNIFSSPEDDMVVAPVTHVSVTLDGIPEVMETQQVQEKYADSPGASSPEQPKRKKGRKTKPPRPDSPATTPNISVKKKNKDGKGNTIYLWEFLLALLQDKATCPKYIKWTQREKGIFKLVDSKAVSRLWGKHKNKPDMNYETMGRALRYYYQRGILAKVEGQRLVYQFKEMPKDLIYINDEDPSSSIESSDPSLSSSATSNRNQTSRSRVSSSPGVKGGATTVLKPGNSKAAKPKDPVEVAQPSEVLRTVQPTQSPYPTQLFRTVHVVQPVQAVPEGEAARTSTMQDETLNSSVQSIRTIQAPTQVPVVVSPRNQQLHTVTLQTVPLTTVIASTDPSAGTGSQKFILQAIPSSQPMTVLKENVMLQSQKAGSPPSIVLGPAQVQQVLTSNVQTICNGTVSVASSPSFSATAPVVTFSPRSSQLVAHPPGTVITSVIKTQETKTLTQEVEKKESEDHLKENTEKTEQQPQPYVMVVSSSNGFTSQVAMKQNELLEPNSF
# Method in brief: as §1
# [5] = target: T4, EHF (Homo sapiens, UniProt Q9NZC4 1-300)
# T4 sequence: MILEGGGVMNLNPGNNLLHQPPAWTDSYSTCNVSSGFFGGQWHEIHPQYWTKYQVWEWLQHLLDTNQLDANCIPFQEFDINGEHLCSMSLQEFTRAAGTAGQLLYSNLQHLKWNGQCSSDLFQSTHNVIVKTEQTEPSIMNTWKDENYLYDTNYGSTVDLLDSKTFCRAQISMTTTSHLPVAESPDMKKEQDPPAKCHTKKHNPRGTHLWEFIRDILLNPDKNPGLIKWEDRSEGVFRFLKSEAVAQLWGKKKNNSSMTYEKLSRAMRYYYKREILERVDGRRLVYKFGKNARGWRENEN
# Method in brief: as §1
# [6] = target: SPI1 (Homo sapiens, UniProt P17947 1-270)
# Method in brief: as §1
# [7] = target: SPIB (Homo sapiens, UniProt Q01892 1-262)
# SPIB, sequence (Q01892 whole entry): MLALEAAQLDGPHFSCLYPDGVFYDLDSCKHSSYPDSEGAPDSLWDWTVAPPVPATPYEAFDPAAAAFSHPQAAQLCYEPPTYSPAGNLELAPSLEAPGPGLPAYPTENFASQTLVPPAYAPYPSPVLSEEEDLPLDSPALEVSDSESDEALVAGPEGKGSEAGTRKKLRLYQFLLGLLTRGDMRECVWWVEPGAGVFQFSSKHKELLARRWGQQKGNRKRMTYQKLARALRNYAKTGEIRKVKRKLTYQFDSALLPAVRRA
# Method in brief: as §1
# [8] = target: T5, FEV (Homo sapiens, UniProt Q99581 1-238)
# T5 sequence: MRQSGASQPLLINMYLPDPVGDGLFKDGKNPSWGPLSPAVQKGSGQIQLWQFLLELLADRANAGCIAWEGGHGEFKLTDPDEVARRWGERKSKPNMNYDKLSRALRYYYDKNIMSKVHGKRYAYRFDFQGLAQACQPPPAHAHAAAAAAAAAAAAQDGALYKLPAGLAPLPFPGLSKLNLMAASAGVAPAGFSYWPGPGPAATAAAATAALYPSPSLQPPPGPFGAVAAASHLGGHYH
# Method in brief: as §1
# [9] = target: ETV5 (Homo sapiens, UniProt P41161 1-510)
# ETV5, sequence (P41161 whole entry): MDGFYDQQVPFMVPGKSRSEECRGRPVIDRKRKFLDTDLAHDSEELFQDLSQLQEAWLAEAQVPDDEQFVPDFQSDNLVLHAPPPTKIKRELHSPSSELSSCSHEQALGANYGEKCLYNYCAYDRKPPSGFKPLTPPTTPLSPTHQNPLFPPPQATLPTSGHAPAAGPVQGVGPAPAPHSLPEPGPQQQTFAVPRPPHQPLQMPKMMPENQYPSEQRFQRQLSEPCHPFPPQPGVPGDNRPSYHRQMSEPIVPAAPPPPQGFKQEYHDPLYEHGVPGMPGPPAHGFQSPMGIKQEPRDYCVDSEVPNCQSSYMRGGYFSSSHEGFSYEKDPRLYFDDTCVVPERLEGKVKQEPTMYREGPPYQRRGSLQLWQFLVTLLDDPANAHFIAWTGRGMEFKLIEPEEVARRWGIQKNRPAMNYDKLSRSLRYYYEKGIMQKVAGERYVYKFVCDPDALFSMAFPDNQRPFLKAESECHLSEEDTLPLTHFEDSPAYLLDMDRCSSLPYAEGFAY
# Method in brief: as §1
# [10] = target: ELF4 (Homo sapiens, UniProt Q99607 1-663)
# ELF4, sequence (Q99607 whole entry): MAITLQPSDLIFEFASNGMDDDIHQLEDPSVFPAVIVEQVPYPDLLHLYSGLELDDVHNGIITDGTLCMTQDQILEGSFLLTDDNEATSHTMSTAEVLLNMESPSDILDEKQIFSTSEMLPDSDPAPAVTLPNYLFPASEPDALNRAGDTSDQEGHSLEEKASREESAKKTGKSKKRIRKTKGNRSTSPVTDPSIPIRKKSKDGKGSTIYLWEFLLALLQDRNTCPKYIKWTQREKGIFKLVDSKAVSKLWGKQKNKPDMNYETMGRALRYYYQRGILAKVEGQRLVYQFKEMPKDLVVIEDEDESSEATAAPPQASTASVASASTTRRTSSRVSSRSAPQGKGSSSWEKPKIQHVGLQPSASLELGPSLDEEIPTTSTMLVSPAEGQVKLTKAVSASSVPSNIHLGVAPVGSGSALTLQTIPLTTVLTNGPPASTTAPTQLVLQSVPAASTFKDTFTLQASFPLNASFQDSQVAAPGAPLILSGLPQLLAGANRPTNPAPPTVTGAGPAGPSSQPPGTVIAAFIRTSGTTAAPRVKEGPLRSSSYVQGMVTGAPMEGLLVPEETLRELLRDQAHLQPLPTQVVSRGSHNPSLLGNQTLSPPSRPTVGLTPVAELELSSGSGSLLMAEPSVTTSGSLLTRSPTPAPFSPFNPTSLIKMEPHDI
# Method in brief: as §1
# [11] = target: T6, ELF3 (Homo sapiens, UniProt P78545 1-371)
# T6 sequence: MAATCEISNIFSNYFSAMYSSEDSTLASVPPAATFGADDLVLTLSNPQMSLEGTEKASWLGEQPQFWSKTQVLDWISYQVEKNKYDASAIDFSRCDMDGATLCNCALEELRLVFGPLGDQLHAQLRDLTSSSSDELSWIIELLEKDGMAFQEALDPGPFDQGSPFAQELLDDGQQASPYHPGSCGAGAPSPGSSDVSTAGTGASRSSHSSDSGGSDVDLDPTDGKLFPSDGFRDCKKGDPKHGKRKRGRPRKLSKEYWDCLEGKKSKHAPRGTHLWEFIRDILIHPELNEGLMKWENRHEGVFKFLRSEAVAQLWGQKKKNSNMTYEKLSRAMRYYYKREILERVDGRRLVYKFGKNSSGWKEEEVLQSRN
# Method in brief: as §1
# [12] = target: ETV1 (Homo sapiens, UniProt P50549 1-477)
# ETV1, sequence (P50549 whole entry): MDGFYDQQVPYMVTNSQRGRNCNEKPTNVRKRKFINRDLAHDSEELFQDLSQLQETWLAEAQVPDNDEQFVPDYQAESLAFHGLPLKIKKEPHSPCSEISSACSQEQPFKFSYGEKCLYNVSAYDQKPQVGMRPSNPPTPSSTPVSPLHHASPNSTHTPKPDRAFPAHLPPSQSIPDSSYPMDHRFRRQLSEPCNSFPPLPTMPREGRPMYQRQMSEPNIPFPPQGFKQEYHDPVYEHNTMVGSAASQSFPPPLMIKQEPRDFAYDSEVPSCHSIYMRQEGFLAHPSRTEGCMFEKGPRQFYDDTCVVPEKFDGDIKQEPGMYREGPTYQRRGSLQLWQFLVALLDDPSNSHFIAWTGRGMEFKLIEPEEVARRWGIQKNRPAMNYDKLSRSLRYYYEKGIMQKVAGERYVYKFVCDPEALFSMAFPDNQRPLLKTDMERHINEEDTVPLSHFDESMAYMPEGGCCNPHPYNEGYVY
# Method in brief: as §1
# [13] = target: T7, ERF (Homo sapiens, UniProt P50548 1-548)
# T7 sequence: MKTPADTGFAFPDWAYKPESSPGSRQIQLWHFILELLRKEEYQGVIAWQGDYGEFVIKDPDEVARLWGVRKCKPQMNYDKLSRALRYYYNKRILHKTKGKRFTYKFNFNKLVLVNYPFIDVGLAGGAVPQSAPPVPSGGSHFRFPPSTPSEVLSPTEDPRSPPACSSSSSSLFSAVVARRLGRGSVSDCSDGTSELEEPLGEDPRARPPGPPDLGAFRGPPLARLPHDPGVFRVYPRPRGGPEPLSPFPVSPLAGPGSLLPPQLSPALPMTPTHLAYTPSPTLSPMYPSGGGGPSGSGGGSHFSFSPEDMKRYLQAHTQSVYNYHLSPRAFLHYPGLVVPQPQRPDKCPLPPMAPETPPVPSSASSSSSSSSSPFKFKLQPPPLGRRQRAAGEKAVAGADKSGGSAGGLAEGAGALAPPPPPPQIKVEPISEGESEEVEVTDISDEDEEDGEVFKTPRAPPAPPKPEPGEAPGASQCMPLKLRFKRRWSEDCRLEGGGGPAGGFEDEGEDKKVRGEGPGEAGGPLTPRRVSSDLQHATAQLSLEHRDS
# Method in brief: as §1
# [14] = target: T8, ETV3L (Homo sapiens, UniProt Q6ZN32 1-361)
# T8 sequence: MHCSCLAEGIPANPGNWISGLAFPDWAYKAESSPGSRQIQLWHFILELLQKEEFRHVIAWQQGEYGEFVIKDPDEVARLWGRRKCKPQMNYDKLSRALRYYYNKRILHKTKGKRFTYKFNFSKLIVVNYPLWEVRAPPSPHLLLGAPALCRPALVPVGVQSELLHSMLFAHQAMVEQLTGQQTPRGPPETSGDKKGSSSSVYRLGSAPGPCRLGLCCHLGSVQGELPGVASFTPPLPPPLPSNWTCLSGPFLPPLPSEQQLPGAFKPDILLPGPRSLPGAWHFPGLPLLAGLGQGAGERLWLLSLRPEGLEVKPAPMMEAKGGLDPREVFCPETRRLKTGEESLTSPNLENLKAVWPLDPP
# Method in brief: as §1
# [15] = target: T9, ETS2 (Homo sapiens, UniProt P15036 1-469)
# T9 sequence: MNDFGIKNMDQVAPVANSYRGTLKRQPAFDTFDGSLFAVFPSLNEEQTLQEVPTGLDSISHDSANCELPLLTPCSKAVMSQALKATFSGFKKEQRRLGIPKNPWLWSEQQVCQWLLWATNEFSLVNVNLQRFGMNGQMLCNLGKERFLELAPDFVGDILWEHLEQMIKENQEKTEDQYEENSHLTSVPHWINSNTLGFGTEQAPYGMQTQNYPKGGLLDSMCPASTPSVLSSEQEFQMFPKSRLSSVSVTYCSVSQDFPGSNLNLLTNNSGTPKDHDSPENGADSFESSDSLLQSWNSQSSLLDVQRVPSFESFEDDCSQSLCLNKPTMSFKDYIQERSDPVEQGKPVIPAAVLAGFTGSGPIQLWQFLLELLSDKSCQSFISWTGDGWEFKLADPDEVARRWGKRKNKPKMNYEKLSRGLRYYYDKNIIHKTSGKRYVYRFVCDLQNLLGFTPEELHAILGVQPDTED
# Method in brief: as §1
# [16] = target: T10, SPDEF (Homo sapiens, UniProt O95238 1-335)
# T10 sequence: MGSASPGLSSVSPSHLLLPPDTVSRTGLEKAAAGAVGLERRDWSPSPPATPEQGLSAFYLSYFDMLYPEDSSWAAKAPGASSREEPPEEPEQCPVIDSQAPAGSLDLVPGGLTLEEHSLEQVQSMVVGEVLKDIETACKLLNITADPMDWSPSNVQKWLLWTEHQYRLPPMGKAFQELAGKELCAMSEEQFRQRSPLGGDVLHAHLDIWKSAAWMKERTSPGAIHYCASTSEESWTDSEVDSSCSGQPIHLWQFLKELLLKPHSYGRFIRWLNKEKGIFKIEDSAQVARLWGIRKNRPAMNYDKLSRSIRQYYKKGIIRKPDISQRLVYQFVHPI
# Method in brief: as §1
# [17] = target: T11, ETV7 (Homo sapiens, UniProt Q9Y603 1-341)
# T11 sequence: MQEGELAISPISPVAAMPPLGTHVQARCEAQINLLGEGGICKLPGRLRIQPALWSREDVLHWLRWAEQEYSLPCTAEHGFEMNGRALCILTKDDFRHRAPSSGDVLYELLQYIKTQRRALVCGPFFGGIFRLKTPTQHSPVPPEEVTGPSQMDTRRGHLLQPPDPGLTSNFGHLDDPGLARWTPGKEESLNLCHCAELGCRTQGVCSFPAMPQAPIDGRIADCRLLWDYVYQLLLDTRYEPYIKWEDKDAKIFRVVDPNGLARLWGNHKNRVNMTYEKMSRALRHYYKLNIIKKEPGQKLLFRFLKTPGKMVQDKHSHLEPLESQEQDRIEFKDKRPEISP
# Method in brief: as §1
# [18] = target: T12, ETV3 (Homo sapiens, UniProt P41162-2 1-143)
# T12 sequence: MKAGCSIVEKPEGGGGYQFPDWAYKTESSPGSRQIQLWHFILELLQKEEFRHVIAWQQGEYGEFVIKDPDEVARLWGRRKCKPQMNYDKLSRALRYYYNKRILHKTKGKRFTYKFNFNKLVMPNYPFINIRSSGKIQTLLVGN
# Method in brief: as §1
# [19] = target: ETV6 (Homo sapiens, UniProt P41212 1-452)
# ETV6, sequence (P41212 whole entry): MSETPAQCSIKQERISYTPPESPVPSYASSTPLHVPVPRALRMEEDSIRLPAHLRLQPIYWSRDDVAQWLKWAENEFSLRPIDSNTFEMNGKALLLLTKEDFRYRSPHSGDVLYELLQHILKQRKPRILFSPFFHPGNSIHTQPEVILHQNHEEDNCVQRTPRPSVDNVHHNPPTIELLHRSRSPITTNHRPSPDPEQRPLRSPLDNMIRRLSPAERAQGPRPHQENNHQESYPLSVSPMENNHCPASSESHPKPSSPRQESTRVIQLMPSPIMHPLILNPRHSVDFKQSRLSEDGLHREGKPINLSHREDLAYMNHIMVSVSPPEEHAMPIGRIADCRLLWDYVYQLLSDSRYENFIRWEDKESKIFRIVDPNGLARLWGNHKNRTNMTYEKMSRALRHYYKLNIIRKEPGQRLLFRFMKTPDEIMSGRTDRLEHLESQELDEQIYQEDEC
# Method in brief: as §1
sequence,measurement,setting,value
TGCGCC,binding signal,[1],"1.21 fold enrichment (6-mer frequency, TF over GST control)"
same,binding signal,[2],"1.19 fold enrichment (6-mer frequency, TF over GST control)"
same,binding signal,[3],"1.2 fold enrichment (6-mer frequency, TF over GST control)"
same,binding signal,[4],"1.14 fold enrichment (6-mer frequency, TF over GST control)"
same,binding signal,[5],"1.08 fold enrichment (6-mer frequency, TF over GST control)"
same,binding signal,[6],"1.22 fold enrichment (6-mer frequency, TF over GST control)"
same,binding signal,[7],"1.27 fold enrichment (6-mer frequency, TF over GST control)"
same,binding signal,[8],"1.16 fold enrichment (6-mer frequency, TF over GST control)"
same,binding signal,[9],"1.04 fold enrichment (6-mer frequency, TF over GST control)"
same,binding signal,[10],"1.19 fold enrichment (6-mer frequency, TF over GST control)"
same,binding signal,[11],"1.03 fold enrichment (6-mer frequency, TF over GST control)"
same,binding signal,[12],"1.23 fold enrichment (6-mer frequency, TF over GST control)"
same,binding signal,[13],"1.12 fold enrichment (6-mer frequency, TF over GST control)"
same,binding signal,[14],"1.27 fold enrichment (6-mer frequency, TF over GST control)"
same,binding signal,[15],"1.14 fold enrichment (6-mer frequency, TF over GST control)"
same,binding signal,[16],"1.07 fold enrichment (6-mer frequency, TF over GST control)"
same,binding signal,[17],"1.09 fold enrichment (6-mer frequency, TF over GST control)"
same,binding signal,[18],"1.15 fold enrichment (6-mer frequency, TF over GST control)"
same,binding signal,[19],"1.27 fold enrichment (6-mer frequency, TF over GST control)"
